# The list is not random: actives were taken first. Their share in the collection is about 15%.
# 12-LOX inh: blocks human arachidonate 12S-lipoxygenase; Potency, µM (highest dose often 108 µM), for inactives: at the highest dose activity change, negative = inhibition, hits mostly inhibitors; 1.1% of 580,000 active; purified 12hLO, xylenol orange hydroperoxide absorbance
#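 Hydroperoxide product was detected by ferrous iron/xylenol orange as the 573 to 405 nm absorbance ratio. Arachidonic acid at 40 uM (final) was turned over for 30 min at room temperature by 150 nM human 12hLO, pH 7.0 Hepes buffer, after 15 min compound preincubation.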
# VP16 counter: inhibits Gal4-VP16 luciferase reporter, ROR gamma counter-screen. Drosophila S2 Gal4-VP16 UAS-luciferase, luminescence, 20 h. Potency, µM (top dose mostly 53.6 µM), inactives show at the top dose activity, negative = inhibition, most hits filed as inhibitors. 3.5% of 310,000 active;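 also: Gal4-VP16 expression switched on by copper sulfate through the metallothionein promoter; nearly all actives have a fitted effect of over 50% in size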
# RORgamma inh: ROR gamma (mouse) transcription inhibition | P51450 | Drosophila S2 Gal4-RORgamma UAS-luciferase reporter, 20 h | Potency, µM (highest dose often 53.6 µM), for the others: top-dose activity change, negative = inhibition, hits mostly inhibitors | 5.4% of 310,000 active | AID 2551; also: nearly all actives have a fitted effect of over 60% in size
# Target sequence (P51450 whole entry, looked up, the tested form may be a part): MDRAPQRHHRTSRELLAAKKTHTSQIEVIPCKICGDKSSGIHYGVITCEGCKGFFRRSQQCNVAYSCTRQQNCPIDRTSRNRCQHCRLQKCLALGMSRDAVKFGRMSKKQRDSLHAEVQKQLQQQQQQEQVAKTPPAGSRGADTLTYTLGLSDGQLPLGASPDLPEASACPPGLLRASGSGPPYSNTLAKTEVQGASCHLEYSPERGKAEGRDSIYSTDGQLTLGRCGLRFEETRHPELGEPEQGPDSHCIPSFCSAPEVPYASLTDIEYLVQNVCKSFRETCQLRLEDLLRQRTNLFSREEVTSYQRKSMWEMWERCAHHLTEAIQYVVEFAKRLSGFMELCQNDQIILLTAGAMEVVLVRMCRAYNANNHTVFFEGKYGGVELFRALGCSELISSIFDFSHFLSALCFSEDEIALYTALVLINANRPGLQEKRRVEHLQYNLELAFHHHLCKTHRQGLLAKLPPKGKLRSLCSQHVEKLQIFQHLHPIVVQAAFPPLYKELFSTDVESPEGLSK
#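 Read-out: Photinus luciferase luminescence; inhibitors lower reporter signal. Insect Schneider cells with Gal4-ROR gamma fusion under metallothionein promoter, UAS reporter; 700 uM final copper sulfate induction, 20 hr, ambient temperature.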
# ELG1 repair inh: ELG1-dependent DNA repair inhibition | Potency, µM (doses to about 46.1 µM), for the others: at the top dose activity change, negative = inhibition, usual class: inhibitors | 2.3% of 330,000 active | HEK293T ELG1-luciferase reporter, luminescence, 16 h; DNA damage induced by 5-fluorouridine; also: nearly all actives have a fitted effect of over 55% in size
#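 Quantitative HTS, concentration-response format. 2,000 cells/well co-treated with 5-fluorouridine and compound, 16 hr in 5% CO2 at 37 °C; ONE-Glo luminescence read after 30 min.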
# DT40 TDP1 no CPT: qHTS for Inhibitors of human tyrosyl-DNA phosphodiesterase 1 (TDP1): qHTS in cells in absence of CPT; DT40 Tdp1-/- hTDP1 cells, no CPT, ATP luminescence, 48 h; Potency, µM (top dose mostly 46.2 µM), without a hit: at the top dose activity change, negative = growth inhibition, usual class: inhibitors; 15% of 420,000 active; AID 686978, 2013; also: nearly all actives have a fitted effect of over 55% in size
#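 DT40 Tdp1-/-;hTDP1 cells, no CPT (DMSO vehicle only), 400 cells/well; compounds pin-transferred; ≥48 hr, 37 °C; CellTiter-Glo 30 min RT dark, luminescence read.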
# TDP1 cell CPT: DT40-hTDP1 cell growth loss with CPT | chicken DT40 Tdp1-/-;hTDP1 cells + 20 nM CPT, ATP luminescence, 48 h | Potency, µM (highest dose often 46.2 µM), for inactives: at the top dose activity change, negative = growth inhibition, actives largely listed as inhibitors | 12% of 420,000 active; also: nearly all actives have a fitted effect of over 55% in size
#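 Chicken DT40 Tdp1-/- cells stably complemented with human TDP1 were seeded at 400 cells/well in medium containing 20 nM camptothecin, exposed to pin-transferred compounds, and grown at 37 °C for at least 48 hr. Viability was read as ATP luminescence.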
# Active calls of the source: *; ? = inconclusive; . = not tested or not shown; [ ] = remark or other dose. Calls follow the shape of the dose curve; as a rule, active = well fitted curve in the direction sought with a large enough effect; inconclusive = small, poorly fitted or top-dose-only effect, or another doubt; inactive = no such curve, though single readings can be large; an effect the other way counts as inactive or inconclusive. % is scaled to controls: 0 for no effect and ±100 for the full control effect; potency is read from the fitted curve at half-maximal effect.
SMILES,12-LOX inh,VP16 counter,RORgamma inh,ELG1 repair inh,DT40 TDP1 no CPT,TDP1 cell CPT
CC(C)N(C)S(=O)(=O)c1ccc(Cl)c(C(=O)Nc2nnc(C3CCCCC3)s2)c1,17%,.,.,.,.,.
O=C1C=C(Nc2ccccc2)C(=O)c2ccccc21,18%,?,?,?,?,13µM*
O=c1[nH]nc(SCCS(=O)(=O)c2ccc(F)cc2)n1-c1ccccc1,222%,-11%,2%,1%,?,29µM*
Cc1ccc(C(=O)N2CCN(c3cc4c(cc3[N+](=O)[O-])n(C)c(=O)n4C)CC2)cc1,-3%,0%,-3%,-13%,?,?
O=C(/C=C/c1cccnc1)NCCc1cccc2ccccc12,4%,.,.,.,.,.
NC(=O)c1ccc(COC(=O)c2ccc(Cl)cc2)cc1,7%,.,.,.,.,.
COc1cc(NC(=O)CSCc2cnn(-c3ccccc3)c2-n2cccc2)cc(OC)c1,2%,-3%,?,?,15µM*,?
CCSc1nc2sc3c(c2c(=O)n1-c1ccccc1C)CCN(C)C3,?,13%,-17%,13%,29µM*,?
CCN(CC)S(=O)(=O)c1cc(NC(=O)CSc2nc3c(cc2C#N)C(=O)CC(C)(C)C3)ccc1C,13%,24%,15%,21µM*,18µM*,?
COC(=O)c1c(NC(=O)C(C)(C)C)sc2c1CCN(Cc1ccccc1)C2,?,-8%,21%,-17%,?,16µM*
O=C(NC(=S)Nc1ccc2c(c1)OCCO2)c1ccccc1,?,?,4µM*,?,14µM*,?
CCCN(CC1CCOC1)S(=O)(=O)c1ccc(F)c(C)c1 (configuration not stated),40%,.,.,.,.,.
O=[N+]([O-])c1cc(S(=O)(=O)Nc2ccc(Cl)cc2)ccc1N/N=C/c1ccccc1,13%,.,.,.,.,.
COc1cc(C2NC(=S)NC(c3ccccc3)=C2C(C)=O)ccc1O (configuration not stated),-21%,-1%,-17%,0%,-20%,4%
CC(=O)NCCNC(=O)C[C@@H]1CCNC[C@@H]1Cc1cc(-c2ccccn2)on1,51%[176 µM],.,.,.,.,.
COc1ccc(CN2Cc3cc(NC(=O)Cc4ccc(F)cc4)ccc3OCC2=O)c(OC)c1,37%,.,.,.,.,.
CC(C)C(=O)Nc1nc(-c2ccc([N+](=O)[O-])cc2)cs1,0%,7%,14%,?,4.6µM*,9.2µM*
O=C1c2ccccc2C(c2ccc(NC(=O)C(c3ccccc3)c3ccccc3)cc2)(c2ccc(NC(=O)C(c3ccccc3)c3ccccc3)cc2)c2ccccc21,0%,.,.,.,.,.
Cc1cc(C(=O)Nc2ccc(N3CCOCC3)cc2)c2ccccc2n1,0%,2%,3%,5%,-16%,4%
CCn1c(-c2cc(Cl)ccc2OC)n[nH]c1=S,?,?,6.3µM*,6%,-2%,-5%
CN(CCc1ccccc1)C(=O)c1ccc(NC(=O)Cc2ccc(NC(=O)C3CCCN(C(=O)CCc4ccccc4)C3)cc2)cc1 (configuration not stated),-3%,.,.,.,10µM*,13µM*
O=C(N/N=C/c1cccnc1)c1ccccc1[N+](=O)[O-],-3%,1%,-3%,12%,-20%,-2%
COC(=O)CCC(=O)c1oc2ccc(Cl)cc2c1NC(=O)CCCN1C(=O)c2ccccc2C1=O,0%,-8%,-14%,4.6µM*,-9%,-8%
COc1ccc(C(=O)Nc2ccccc2C(=O)NC(Cc2ccc(O)cc2)C(=O)NNC(=O)c2ccncc2)cc1 (configuration not stated),?,3%,34%,12%,-4%,2%
CCc1nnc(NC(=O)Nc2ccc(Cl)cc2)s1,-20%,6%,14%,?,?,-21%
CS(=O)(=O)N1CCOc2ccc(CCC(=O)N3CCCCC3)cc2C1,35%,.,.,.,.,.
